Reference: PubChem BioAssay AID624391 (National Center for Advancing Translational Sciences (NCATS), 2012)
Calls of active or inactive are those of the source. The call rests on the fitted dose curve; in most records, active means well fitted curve in the direction sought with a large enough effect; inactive means no such curve, though single readings can be large or run the other way.

These compounds were tested against Pyruvate kinase PKM (Homo sapiens) (UniProt P14618) (assay: qHTS for Activators of Human Muscle Isoform 2 Pyruvate Kinase: Extended Characterization for Probe 2). Conditions: purified hPK-M2, Kinase-Glo ATP luminescence, 1 h.
Protocol: Human pyruvate kinase muscle 2 (hPK-M2) enzyme was supplied as a highly purified (>95% pure) preparation from Harvard Medical School and assayed for its ability to generate ATP from ADP using phosphoenolpyruvate (PEP) as a substrate. ATP generation was detected in a coupled reaction by luciferase-mediated luminescence, an ATP-dependent process. […] The enzyme was assayed at an intermediate level of activity to screen for both inhibitors and activators. NIH Chemical Genomics Center [NCGC] NIH Molecular Libraries Probe Centers Network [MLPCN] MLPCN Grant: MH085679 Assay Submitter (PI): Matthew G. Vander Heiden, Harvard Medical School
Three uL of substrate mix (at r.t.) in assay buffer (50 mM Imidazole pH7.2, 50 mM KCl, 7 mM MgCl2, 0.01% Tween 20, 0.05% BSA) was dispensed into white solid bottom 1,536 well microtiter plates so that the final concentrations of substrates in the assay were 0.1 mM ADP and 0.5 mM PEP. 23 nL of compound were delivered by a pin tool and 1 uL of enzyme mix (final concentration of 0.1 nM) in assay buffer (4 degree Celsius) was added. Plates were incubated at room temperature for 1 hour. Two uL of detection mix (Kinase-Glo, Promega; at 4 degree Celsius protected from light) was added and luminescence read by a ViewLux (Perkin Elmer) at 1 second exposure/plate. Data were normalized to the uninhibited (column 3) and AC100 inhibition (no enzyme in column 2). To monitor activation, the first column contained a titration of the activator, NCGC00031955-03 (16-point 1:2 dilutions in duplicate starting at 57 uM) and the first 16 rows of column 4 contained 57 uM of NCGC00031955-03.

Chain of Pyruvate kinase PKM (Homo sapiens) (P14618 whole entry, looked up, canonical isoform): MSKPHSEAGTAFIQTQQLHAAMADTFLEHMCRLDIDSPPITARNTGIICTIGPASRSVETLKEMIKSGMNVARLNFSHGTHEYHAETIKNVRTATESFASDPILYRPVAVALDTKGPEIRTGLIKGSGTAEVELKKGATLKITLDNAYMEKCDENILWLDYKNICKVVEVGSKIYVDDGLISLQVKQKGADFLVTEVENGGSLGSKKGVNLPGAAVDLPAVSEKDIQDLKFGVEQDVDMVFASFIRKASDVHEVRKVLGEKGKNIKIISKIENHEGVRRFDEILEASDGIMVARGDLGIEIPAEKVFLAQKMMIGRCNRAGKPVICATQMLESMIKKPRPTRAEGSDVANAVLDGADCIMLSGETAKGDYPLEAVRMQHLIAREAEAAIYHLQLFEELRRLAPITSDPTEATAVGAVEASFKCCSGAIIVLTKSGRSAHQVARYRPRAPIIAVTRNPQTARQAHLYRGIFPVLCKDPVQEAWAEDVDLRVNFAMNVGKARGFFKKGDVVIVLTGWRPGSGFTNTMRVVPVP

Potency, active:
O=S(=O)(c1ccc2c(c1)OCCO2)N1CCN(S(=O)(=O)c2c(F)cccc2F)CC1 0.0819 µM
COc1cccc(Cn2ncc3c4sc(S(C)=O)cc4n(C)c3c2=O)c1 (stereo not drawn) 0.073 µM
Cc1ccc(NS(=O)(=O)c2ccc3c(c2)CCC(=O)N3)cc1C 0.163 µM
